Screen size: about 68,000 compounds; about 2,700 (4%) showed an effect of 50% or more. The list comes from a sample in which strong results are over-represented; it also holds similar structures and randomly drawn compounds.

Our source for the INHIBITION values is ChEMBL document CHEMBL4513216, “Probing the Open Global Health Chemical Diversity Library for Multistage-Active Starting Points for Next-Generation Antimalarials” (ACS Infect Dis, 2020).

The test concerns Plasmodium berghei. Briefly: Screen against P. berghei liver stage (PbLuc), transformed with Luciferase, at 2uM. The class given is functional, HepG2. Conditions: tested at 2 uM.
For the compound `CCn1c(Cn2cncn2)nnc1C1CCN(C2CCNCC2)CC1`, the INHIBITION is given as 19.49%.
With `COc1cccc(NC(=O)NCc2cnn(C)c2)c1` the figure was 7.33%.
For the compound `COc1ccccc1C(C)(C)NC(=O)c1ccc(F)c(NC(C)=O)c1`, the INHIBITION is given as 38.49%.
With `CCOC(=O)N1CCN(C(=O)c2cc(-c3ccc(C)cc3)on2)CC1` the figure was 21.28%; with `CC(NC(=O)c1cccnc1N(C)C)c1ccccc1Br` (centres undefined), 20.32%; with `CCC(C)(CC(=O)OC)NC(=O)c1ccc(C(C)=O)cc1` (centres undefined), 27.85%.
In the case of `CCc1noc(CS(=O)(=O)C(C)c2nc(C3CC3)no2)n1` (centres undefined) it was 57.16%; in that of `CS(=O)(=O)c1cccc(C(N)c2ccc(F)cc2)c1` (centres undefined), -19.35%.
With `Cc1nnc2n1CCN(C(=O)C(C)Oc1ccc(C#N)cc1)C2` (centres undefined) the figure was 35.56%.
As to `CC(C)OCCC(=O)NCCC(=O)N1CCN(c2ccccn2)CC1`, the INHIBITION is -8.63%.
With `O=C(C1CCC2(CCN(c3nncs3)CC2)CO1)N1CCCC1` (centres undefined) the figure was -38.48%; with `CC1(c2ccc(Br)cc2)CC(=O)N(CCC(N)=O)C1=O` (centres undefined), -10%.
Consider `CCn1c(C)nnc1CN(C)C1CCN(Cc2sc(C)nc2C)C1` (centres undefined), for which the INHIBITION was 65.3%.
In the case of `CN(Cc1cccc2ncccc12)C(=O)CCC(F)(F)F` it was -22.2%.
In the case of `CCOC(C)C(=O)NS(=O)(=O)c1cccc2cc(C)cnc12` (centres undefined) it was 9.27%; in that of `Cn1c(-c2cc3n(n2)CCCN(CC(=O)O)C3)nc2ccccc21`, -15.71%.
Consider `O=C(CCN1CCCCO1)NC1CCCN(CC2CCCCC2)C1` (centres undefined), for which the INHIBITION came out at -0.88%.
In the case of `CCc1cnc(CN(C(C)=O)C2CCN(Cc3nccn3C)C2)o1` (centres undefined) it was 10.22%; in that of `CNc1cc(C2CN(C(=O)c3cscn3)CCO2)nc(C)n1` (centres undefined), 26.69%; in that of `CSCC(=O)N1CCCC1c1noc(C2CC2)n1` (centres undefined), 27.44%.
Turning to `Cc1nc(C)n(CC2CCCN(Cc3nc(C4CC4)no3)C2)n1` (centres undefined), the INHIBITION was found to be -38.96%.
In the case of `O=C(N[C@H]1COC[C@@H]1N1CCCC1)c1c[nH]nc1C1CCCCC1` it was 77.54%; in that of `Cc1nc(CN(C)C2CCN(Cc3ccc4ccccc4n3)C2)no1` (centres undefined), 55.7%.
With `CC(C)c1nn(C)c(N(C)C)c1CNCCC(=O)NC1CCCC1` the figure was -0.64%.
`Cc1ccc(-c2noc(CN3CCC(N4CCNC4=O)CC3)n2)cc1`: the INHIBITION is on record as 9.17%.
Regarding `NC(=O)N1CC[C@@H]2O[C@@H](COCC(=O)N3CCCC3)CC[C@@H]21`, the INHIBITION worked out at 35.98%.
With `Cc1occc1C(=O)N1CCOCC2(CCN(Cc3nccs3)C2)C1` (centres undefined) the figure was 3.85%; with `CC(C)Oc1cc(N2CCC(N3CCC(O)CC3)CC2)nc(N)n1`, 2.39%; with `COCCCC(=O)Nc1[nH]nc(-c2ccncc2)c1C`, 1.03%.
In the case of `N#CC1CCCN(c2ncnc3c2CCN(Cc2ccccc2)CC3)C1` (centres undefined) it was 51.9%.
On to `C/C(NC(=O)c1ccccn1)=C1\C(=O)C[C@@H]2[C@H]1C2(C)C`, for which the INHIBITION stood at 52.74%.
Consider `O=C1NCCCCC1Sc1nnc(N2CCCC2)n1C1CC1` (centres undefined), for which the INHIBITION came out at -20.55%.
As for `COc1cc(CNc2cc(N3CCCC3CO)ncn2)ccn1` (centres undefined), the INHIBITION is 21.39%.
As to `CC(C)c1nnc2n1CCN(C(=O)c1ccc3cc[nH]c3c1)C2`, the INHIBITION is 45.92%.
Regarding `CCN1CCN(c2ccccc2NC(=O)N(C)C2CCSC2)CC1` (centres undefined), the INHIBITION came out at 25.08%.
In the case of `COc1c(CNC2CCc3ccccc32)c(C(C)C)nn1C` (centres undefined) it was 24.65%; in that of `OC1CCCN(CCNc2ncc(Cl)cc2F)C1` (centres undefined), -23.46%.
In the case of `CCN1CC(COc2ccc(OC)cc2)Oc2ccncc2S1(=O)=O` (centres undefined) it was 18.99%; in that of `COC(=O)C(C)(C)NC(=O)C1CC(=O)N(CC(C)C)C1` (centres undefined), 49.16%.
For the compound `CN(C)Cc1cn(-c2ccccc2C(=O)NCC2CCCCN2C)cn1` (centres undefined), the INHIBITION stood at 87.38%.
On to `CCn1c(CN(C)C)nnc1C1CCN(Cc2ccncc2)CC1`, for which the INHIBITION is listed as 11.74%.
`CC(=O)NCCCSC1CCCN(c2ccccc2Cl)C1=O` (centres undefined): the INHIBITION is listed as -1.89%.
With `Cc1cnnn1Cc1nnn2c1CN(Cc1cccs1)CCC2`, the INHIBITION is given as 12.29%.
In the case of `O=C(CCc1nccs1)N1CCCC(N2CCNC2=O)C1` (centres undefined) it was 7.74%.
Turning to `COc1ccc(CC(=O)N2CCCC(c3nncn3C)C2)cc1` (centres undefined), the INHIBITION came out at 14.26%.
As to `CCN(Cc1ccc2c(c1)OCO2)S(=O)(=O)N(C)C(C)C`, the INHIBITION is reported as 41.99%.
With `C[C@H]1CN(C(=O)c2cccc(F)c2Cl)CCN1S(C)(=O)=O` the figure was -33.29%; with `CNC(=O)C1CCN(Cc2nc(-c3ccc(SC)cc3)oc2C)C1` (centres undefined), 13.94%.
With `CCc1ccc2c(c1)C(CCNC(=O)CCc1ccsc1)C(=O)N2` (centres undefined) the figure was 57.16%; with `O=C([C@@H]1COC[C@H]2CN(C3CCOCC3)C[C@H]21)N1CCCCO1`, 59.77%; with `O=C([C@H]1COC[C@H]2CN(C3CCOCC3)C[C@H]21)N1CCCCO1`, -3.25%.
Consider `CCc1ccc(CN(C)Cc2nc(-c3cnccn3)no2)nc1`, for which the INHIBITION stood at -16.76%.
With `O=C(O)c1cccc(C2CCCN(S(=O)(=O)C3CC3)C2)c1` (centres undefined) the figure was 47.68%; with `CS(=O)(=O)N1CCc2sc(C(=O)NCc3ccccc3)cc21`, 38.62%.
